Laboratory results as given in ChEMBL document CHEMBL3988442, “University of Dundee, Small-Polar-MMV Screening Library” (2021).
Among all 38,000 compounds or so, about 1,200 (3.2%) showed an effect of 50% or more. The median lay at about -58%. The full list was thinned out, with strong results kept by preference.

What follows are molecules tested on Plasmodium falciparum (assay: Calibr Malaria Delayed Death Assay SOP). Conditions: concentration 4.99e-06 (unit not given; other assays of the set use mol/L).
Format: functional, organism-based
Set-up: scale not given: in the data most compounds retested in dose-response had high values

SMILES	Percent Effect [%]
CN1CCC(NCC(O)c2cccc(OCc3ccccc3)c2)CC1 (configuration not stated)	90.23
O=C(C(CNCc1ccccc1O)c1ccccc1)N1CCOCC1 (configuration not stated)	14.02
CCc1c(C)sc2nc3n(CC(N)=O)nc(SC)n3c(=O)c12	-38.8
Cc1nc(O)cc(C2CCCN(Cc3c(Cl)cncc3Cl)C2)n1 (configuration not stated)	-29.03
Cc1nc(CN2CCCC23CCN(c2nc4ccccc4s2)CC3)co1	8.403
CC(=O)N(Cc1noc(C)n1)C1CCN(CC2CCCC2)C1 (configuration not stated)	-72.7
COC(=O)[C@H](C)NC(=O)c1cnc(Cc2ccc(F)cc2)s1	-108.7
COc1ccc2c(=O)ccn(CC(=O)O)c2c1	-41.24
CN(C)CCNC(=O)C1Cc2nc(-c3ccccc3)sc2N1CC1CC1.O=C(O)C(F)(F)F (configuration not stated)	89.72
CC(C)CNC(=O)CN(Cc1ccc(F)cc1)S(C)(=O)=O	-57.65
CC(NCc1ccc(F)cc1)c1ccc2[nH]c(=O)[nH]c2c1 (configuration not stated)	-45.16
CCC(NC(=O)CNC(=O)OC)c1cc(F)ccc1F (configuration not stated)	-47.96
Cc1cnc(N2C[C@H]3CCCC(N(C)Cc4ccccn4)[C@H]3C2)nc1.O=C(O)C(F)(F)F (some centres not stated)	-10.03
COc1cccc(CN2C[C@@H]3COC[C@]3(COc3cccnc3)C2)c1.O=C(O)C(F)(F)F.O=C(O)C(F)(F)F	12.68
O=C(c1cccs1)N1CCc2ncc(Cn3cncn3)n2CC1	-172.5
CCOCC1CCN(C(=O)Nc2ccc3c(c2)CCCN3C)C1 (configuration not stated)	57.13
Cn1ncc2c1CCCC2NCc1cccc(OC2CCCC2)c1 (configuration not stated)	2.699
COCC(=O)NC1CC2(CCN(CCO)CC2)c2ccccc21.O=C(O)C(F)(F)F (configuration not stated)	-47.31
Cc1nc2c(c(N3CCC(CN4CCCC4=O)CC3)n1)CCNCC2	-95.59
C[C@@H]1CN(c2nc3c(cc2C(N)=O)CCC3)C[C@@]1(O)C1CCC1	-102.5
Cc1nnc([C@@]23CCO[C@@H]2CCN(Cc2cccc4ccccc24)C3)o1	-36.67
COCCOCC(=O)NC1CCN(c2ccccn2)CC1	-21.4
OC(CNc1ccncn1)CN1CCCCCC1 (configuration not stated)	-2.039
CC(C)N1CC[C@H]2[C@H](C[C@@H](Cn3cccn3)N2c2nccs2)C1.O=C(O)C(F)(F)F.O=C(O)C(F)(F)F.O=C(O)C(F)(F)F	65
O=S(=O)(C1CC1)N1CCC2(COCc3cnc(NCC4CC4)nc32)C1 (configuration not stated)	-35.4
CC(C)CN1C(=O)C2(CCN(Cc3ccoc3)C2)c2ccccc21.O=C(O)C(F)(F)F (configuration not stated)	-29.95

SMILES	Percent Effect [%]
CC(C)C(NC(=O)NCCNc1ccccn1)c1cccs1 (configuration not stated)	11.18
COc1cc(F)ccc1-c1cc(CO)ccn1	-93.03
O=C(c1ccc(F)c(Cl)c1)N1C[C@@H]2CC[C@H](C1)N(Cc1ccccc1)C2	73.05
CC(=O)N(C)CC(=O)NCC1(c2c(F)cccc2F)CCCC1	-102.3
COC(=O)c1ncccc1N1CCC(C(O)c2ccccc2)CC1 (configuration not stated)	-12.82
CCS(=O)(=O)c1ccccc1C(=O)N1CCCC(n2cccn2)C1 (configuration not stated)	-21.75
Cc1ccccc1C1(CNCc2cnc(N3CCOCC3)nc2)CC1	50.04
CC(C)c1nc(C2CCCN(C(=O)CCn3ccccc3=O)C2)no1 (configuration not stated)	-110.1
COC(=O)c1cccc(C(=O)N2CCN(c3ccc(Cl)cc3)CC2)n1	-128.8
CC1CN(c2ncccc2C(=O)N[C@@H]2CCCc3ccccc32)CCN1 (some centres not stated)	43.77
CN(Cc1cc(Br)cs1)Cc1nnsc1Cl	-124.6
Cn1cc(CN2CCc3ccc(=O)n(Cc4ccncc4)c3CC2)cn1.O=C(O)C(F)(F)F.O=C(O)C(F)(F)F	-100.7
OCc1cn([C@@H]2c3ccccc3C3(CCNCC3)[C@H]2O)nn1	-123.5
Cn1cc(-c2nc(CN3CCN(CCO)CC3)cs2)cn1	-64.62
CSCc1cc(F)ccc1CNC(=O)N1CCC[C@@H]1CO	-21.18
O=C(NC1CC1)C1CCN(c2cccc(C(F)(F)F)n2)CC1	78.5
Cc1cnc(N2CCC3(CC2)CC3CN(C)Cc2cccnc2)nc1.O=C(O)C(F)(F)F.O=C(O)C(F)(F)F (configuration not stated)	-34.71
COc1ccccc1CCNC(=O)NCC(=O)Nc1cccnc1	-188.8
O=C(C1CCOCC1)N1CC[C@@H](N2CCOCC2)[C@@H]1Cc1ccccc1	3.107
CCN1CCCC2(CCN(Cc3nnc(C4CC4)o3)C2)C1=O (configuration not stated)	-40.49
CCOc1cc(C(=O)n2cc(C)cn2)cc(OCC)c1OCC	-156.8
Cc1ccc([C@]2(O)CC[C@H]3CN(Cc4cccc(F)c4F)C[C@H]32)nc1.O=C(O)CC(O)(CC(=O)O)C(=O)O	43.22
COc1cc(C)c(S(=O)(=O)CC(=O)N(C)C2CC2)cc1OC	-72.85
Cc1c(C)n(Cc2ccccn2)c2nc3c(c(N)c12)CCCCC3	22.61
Cc1c(C(C)NC2CSCCSC2)cnn1-c1ccc(F)cc1F (configuration not stated)	-8.599
COc1cc(Cl)ccc1C(=O)N1CCCC(c2cc(C)[nH]n2)C1 (configuration not stated)	-107.6
